Compounds with a hit are over-represented: about 1.4% of the library has one in this group of screens.
N370S GC: inhibits or activates N370S mutant glucocerebrosidase | N370S GC spleen homogenate, 4MU-glucoside fluorescence | AID 2101 | P04062 | Potency, µM (series often up to 59.4 µM), for inactives: at the top dose activity change, negative = inhibition, most hits filed as inhibitors | actives 0.092% (n = 330,000);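 also: potency is read from the fitted curve at half-maximal effect; 0% = full enzyme activity and -100% = no enzyme basal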
p53 reactivation: restores transcriptional activity of mutant p53; H1299 p53-A138V BP100-luciferase reporter, luminescence, 24 h; Potency, µM (series often up to 92.2 µM), inactives show at the top dose activity change, positive = activation, most hits filed as activators; actives 0.063% (n = 320,000); AID 504706; also: potency is read from the fitted curve at half-maximal effect; % of control where 0% means no effect; nearly all actives have a fitted effect of over 45% in size
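p53-null H1299 cells stably carrying temperature-sensitive p53-A138V and a BP100-luciferase reporter were pinned with compounds (4-point, 1:5 series) and held 24 hrs at 37 deg C. Luminescence was read 10 min after detection reagent.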
GLS inhibitor: blocks human kidney-isoform glutaminase activity; O94925; GLS enzymatic activity, qHTS titration; Potency, µM (series often up to 45.5 µM), for the others: at the top dose activity change, negative = inhibition, hits mostly inhibitors; actives 0.21% (n = 410,000); AID 624170; also: potency is read from the fitted curve at half-maximal effect; % is scaled to controls: 0 for no effect and ±100 for the full control effect
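Read-out is an Amplex red fluorescence increase coupled through glutamate oxidase and HRP, measured before and after 30 min room-temperature incubation. hKGA is in 45 mM KH2PO4 (pH 8.2) with 0.02% Tween-20; glutamine added as 1mM solution.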
BRCA1 expr up: BRCA1 expression activation; actives 1.1% (n = 380,000); MCF7-BRCA1-FFLuc reporter, luminescence, 48 h; response scale: scaled: vehicle 0%, 10 µM genistein 100%; AID 624202; Potency, µM (series often up to 46.1 µM), without a hit: top-dose activation, usual class: activators; also: potency is read from the fitted curve at half-maximal effect; nearly all actives have a fitted effect of over 80% in size
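MCF7-BRCA1-FFLuc, 2000 cells/well; 2 h attach, 37 °C/5% CO2; compound 48 h; luciferase substrate 15 min; luminescence end-point. Norm. to genistein 10 microM max activation and DMSO; concentration-response curves fitted.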
TCR activator: activates T cell receptor signaling; primary human leukocytes, anti-CD3, IL-2 HTRF, 48 h; Potency, µM (highest dose often 9.22 µM), for the others: at the top dose activation of IL-2 secretion, actives largely listed as activators; 330,000 tested, under 10 active; also: % of control where 0% means no effect
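Readout: HTRF IL-2, Eu-cryptate/d2 antibody pair, 320nm excitation, 665nm emission. Stimulus: a-CD3 beads, no co-stimulation. Cells: primary human leukocytes. Exposure: 48 hr with compound.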
TSHR antagonist: blocks TSH signaling through the human TSH receptor; P16473; TSHR-expressing cells, TSH-stimulated cAMP HTRF, 2 h; stronger effect = lower value; activity change, negative = inhibition, % at 11.5 µM; actives 0.2% (n = 330,000); AID 504810;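 active = activity change below a set negative limit, meaning inhibition stronger than a set level, cut at about -70% in these data; inconclusive = activity change between two set negative limits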; also: % is scaled to controls: 0 for no effect and ±100 for the full control effect
Target sequence (P16473 whole entry, looked up): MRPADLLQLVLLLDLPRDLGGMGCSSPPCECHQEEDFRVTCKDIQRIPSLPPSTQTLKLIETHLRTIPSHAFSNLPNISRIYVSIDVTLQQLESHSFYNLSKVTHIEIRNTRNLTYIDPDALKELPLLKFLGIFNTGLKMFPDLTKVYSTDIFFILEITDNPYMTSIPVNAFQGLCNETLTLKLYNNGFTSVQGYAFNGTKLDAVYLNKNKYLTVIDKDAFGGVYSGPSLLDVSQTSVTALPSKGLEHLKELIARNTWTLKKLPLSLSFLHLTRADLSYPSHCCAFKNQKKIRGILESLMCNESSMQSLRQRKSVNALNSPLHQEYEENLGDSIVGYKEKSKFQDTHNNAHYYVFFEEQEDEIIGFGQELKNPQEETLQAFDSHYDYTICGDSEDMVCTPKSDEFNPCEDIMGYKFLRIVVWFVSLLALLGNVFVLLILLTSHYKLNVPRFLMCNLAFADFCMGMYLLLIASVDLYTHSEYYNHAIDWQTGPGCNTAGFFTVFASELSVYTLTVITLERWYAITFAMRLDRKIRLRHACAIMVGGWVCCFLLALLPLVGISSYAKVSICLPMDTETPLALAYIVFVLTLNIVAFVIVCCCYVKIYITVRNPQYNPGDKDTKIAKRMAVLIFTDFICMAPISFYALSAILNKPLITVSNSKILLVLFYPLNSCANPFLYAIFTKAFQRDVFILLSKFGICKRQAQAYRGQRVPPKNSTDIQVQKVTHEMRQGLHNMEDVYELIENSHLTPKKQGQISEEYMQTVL
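Competitive HTRF cAMP read-out (cryptate anti-cAMP antibody, cAMP-d2; 30 min, room temperature) in freshly harvested TSHR cells. Compounds added before TSH at EC80 (4nM final), followed by 2 hours' incubation at 37 deg C.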
* hit, by the source's call; ? = inconclusive; . = not tested or not shown; [ ] = dose if it differs, or a comment. Unless noted, calls follow the shape of the dose curve; as a rule, active = well fitted curve in the direction sought with a large enough effect; inconclusive = small, poorly fitted or top-dose-only effect, or another doubt; inactive = no such curve, though single readings can be large; an effect the other way counts as inactive or inconclusive.

SMILES | N370S GC | p53 reactivation | GLS inhibitor | BRCA1 expr up | TCR activator | TSHR antagonist
O=[N+]([O-])c1nn(-c2ccc3c(c2)OCCO3)n(O)c1=Nc1ccc(Cl)cc1 | -4.0% | -4.3% | 8.9% | -81.5% | -0.7% | -11.7
CN(C)c1ccc(Nc2ccc([N+](=O)[O-])cn2)cc1 | -9.2% | 6.6% | 5.1% | 3.16µM* | -3.0% | -3.1
CCCC/C=C1\CCc2c([nH]c3ccccc23)C1=O | ? | 2.3% | 0.2% | 1.41µM* | 4.7% | 5.0
C=CC1=C2C=C(C3CC3)N(Cc3ccccc3)C=C2C(=O)C(C)(OC(=O)c2ccco2)C1=O (stereo not drawn) | 1.8%[12.8 µM] | . | . | . | . | .
COc1ccc(-c2nc(CN3CCN(Cc4ccccc4)CC3)c(C)o2)cc1 | -3.6% | ? | -0.6% | -10.0% | -2.2% | 1.9
O=C(Nc1nnc(SCc2ccccc2)s1)c1cc2c(s1)CCCC2 | 4.7% | 5.7% | -4.1% | 33.3% | -1.5% | -6.3
Cc1ccc(S(=O)(=O)Nc2cc(Cl)c3oc4c(c3c2)CCCC4)cc1 | . | . | 1.1% | . | . | .
Oc1ccc(N2CCN(C(c3ccc(Cl)cc3)c3nnnn3Cc3ccc(F)cc3)CC2)cc1 (stereo not drawn) | . | . | . | -50.8% | . | .
Cc1ccc(CNc2ccc3c(c2)ncn3C)cc1 | -3.1% | 20.3% | ? | 5.01µM* | . | 12.9
COc1ccc(C(=O)COc2ccccc2C#N)cc1 | 2.7% | 31.6µM* | 1.3% | 92.4% | 1.4% | 4.6
COc1ccccc1N1C(=O)S/C(=C\c2cc(C)n(C)c2C)C1=O | -4.2% | 19.0% | -5.8% | 5.62µM* | -19.0% | -0.8
CC1(C)CC(=O)c2cc(C(=O)Nc3cccc4ccccc34)c(=O)[nH]c2C1 | . | . | . | -63.9% | . | .
CS(=O)(=O)N1CCN(/[N+]([O-])=N/Oc2ccc([N+](=O)[O-])cc2[N+](=O)[O-])CC1 (tested in a mixture with another compound) | . | . | . | 20.6% | . | .
CC(=O)O[C@@H]1C(=O)O[C@H]2[C@@H]1OC(=O)[C@@H]2OC(C)=O | . | . | 0.2% | . | . | .
COc1cccc(C2=Nn3c(nnc3-c3ccc(OC)cc3OC)SC2)c1 | -2.0% | . | . | . | . | .
C=CCc1c(C)nc(-c2ccccc2)nc1N/N=C/c1ccccc1 | 15.8µM* | ? | 10.0% | 24.3% | -4.9%[46.1 µM] | -12.1
COc1ccccc1/C=N\Nc1ccccc1[N+](=O)[O-] | 2.1% | ? | -2.3% | 10µM* | 0.3% | -8.7
O=C(CSC1=NCCS1)N1CCc2ccccc21 | -7.5% | ? | -0.6% | 3.16µM* | -3.6% | -2.9
Nc1nc(-c2ccccc2Cl)cs1 | . | . | 0.1% | 10µM* | -4.1% | .
Cc1cccnc1NC(=S)NC(=O)c1cccs1 | 4.6% | ? | 29.9% | 59.0% | 3.0% | 9.2
CC(Sc1ccccc1F)C(=O)Nc1ccc2c(c1)OCCO2 (stereo not drawn) | . | ? | -0.5% | 11.2µM* | 0.9% | .
CCN(CC)c1ccc2nc3ccc(N)cc3[n+](-c3ccccc3)c2c1 | -25.0% | -4.2% | -3.7% | -70.2% | -1.4% | -40.3
CCSc1nnc(NC(=O)c2cc3c(s2)CCCC3)s1 | 11.9% | 23.5% | 2.6% | 7.94µM* | . | 21.3
CC1CCCC(NC(=O)C2COc3ccccc3O2)C1C (stereo not drawn) | . | 10.8% | 3.1% | -3.0% | 3.9% | -1.0
Cc1ccc2sc(NC(=O)c3ccc4c(c3)OCCO4)nc2c1C | . | . | -3.0% | . | . | .
SMILES | N370S GC | p53 reactivation | GLS inhibitor | BRCA1 expr up | TCR activator | TSHR antagonist
Cc1ccc(S(=O)(=O)Nc2cc(S(=O)(=O)c3ccc(C)cc3)c(O)c3cccnc23)cc1 | -1.5% | . | . | . | . | .
CCn1nc([N+](=O)[O-])c(C(C#N)c2nc3ccccc3n2C)c(Cl)c1=O (stereo not drawn) | 0.5% | 11.9% | 9.0% | -36.9% | -3.3%[46.1 µM] | -11.5
N#Cc1ccc(S(=O)(=O)N2CCN(c3nc(-c4ccccc4)nc4ccccc34)CC2)cc1 | . | . | . | -7.7% | . | .
CN(C)c1ccc(/C=C/c2ccc3cc(N)ccc3n2)cc1 | . | . | . | -74.0% | . | .
CCOc1ccc(N(CC)S(=O)(=O)c2cc(Br)cc3c2N(C(C)=O)C(C)C3)cc1 (stereo not drawn) | . | . | -0.9% | -15.9% | . | .
CCC1=C[C@@H]2CN(C1)Cc1c([nH]c3ccccc13)[C@@](C(=O)OC)(c1cc3c(cc1OC)N(C)[C@@H]1[C@@](O)(C(=O)OC)[C@H](OC(C)=O)[C@]4(CC)C=CCN5CC[C@]31[C@@H]54)C2 | . | . | 22.3% | . | . | .
O=C(NN=C1CCCCCCC1)c1ccc(F)cc1 | -5.7% | 16.7% | 2.6% | 4.8% | 2.7% | 2.4
CCC(CO)Nc1ccn2nc(-c3cc(OC)c(OC)c(OC)c3)cc2n1 (stereo not drawn) | . | . | -4.5% | -24.0% | . | .
O=S(=O)(c1ccc(-c2nc3ccccc3s2)cc1)N1CCCC1 | . | 9.1% | -1.1% | 2.51µM* | 15.4% | -0.1
Nc1nonc1-c1noc(CCCN2C(=O)c3ccccc3C2=O)n1 | . | 18.4% | -2.2% | 4.47µM* | 4.1% | -2.6
c1ccc(-c2nc(NCc3cccnc3)c3ccccc3n2)cc1 | ? | -7.7% | 10.3% | -36.5% | -8.8% | 48.3
COc1ccc2nc(Cl)c(/C=N/Nc3ccccn3)cc2c1 | ? | 17.0% | -11.6% | 3.16µM* | 2.6% | 0.7
CCC(=O)Nc1ccc(NC(=O)c2cccc(OC)c2)nc1 | 0.4% | ? | 2.5% | 11.2µM* | 2.4%[46.1 µM] | 12.5
Cc1ccc2c(c1)COc1c3ccc(C(=O)N[C@@H](CO)C(C)C)cc3nn1-2 | 14.0% | 6.8% | 5.4% | 6.31µM* | 2.6% | 3.6
CC1=CC(C)(C)NC(=S)N1c1ccccc1C | -8.6% | 3.1% | -17.9% | -9.5% | -0.3% | 4.8
COc1cccc(S(=O)(=O)N2CCN(c3nc(-c4cccs4)nc4ccccc34)CC2)c1 | . | . | . | 0.0% | . | .
Cc1ccc(C#N)cc1 | -8.6% | . | . | . | . | .

Compound activity deposited in PubChem by National Center for Advancing Translational Sciences (NCATS).
